Screening results from PubChem.
ROMK primary: human ROMK K+ channel modulation, primary screen; AID 1918; 130,000 tested, 2% active; Tet-inducible ROMK, thallium flux fluorescence; actives lie on both sides; P48048; B-score at 10 µM;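 active = signal ratio slope over the read window, or its plate-corrected B-score, at least 3 SD from the plate mean, either direction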;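 note: B-score of the F/F0 ratio slope over 7 to 12 s after thallium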
Target sequence (P48048 whole entry, looked up): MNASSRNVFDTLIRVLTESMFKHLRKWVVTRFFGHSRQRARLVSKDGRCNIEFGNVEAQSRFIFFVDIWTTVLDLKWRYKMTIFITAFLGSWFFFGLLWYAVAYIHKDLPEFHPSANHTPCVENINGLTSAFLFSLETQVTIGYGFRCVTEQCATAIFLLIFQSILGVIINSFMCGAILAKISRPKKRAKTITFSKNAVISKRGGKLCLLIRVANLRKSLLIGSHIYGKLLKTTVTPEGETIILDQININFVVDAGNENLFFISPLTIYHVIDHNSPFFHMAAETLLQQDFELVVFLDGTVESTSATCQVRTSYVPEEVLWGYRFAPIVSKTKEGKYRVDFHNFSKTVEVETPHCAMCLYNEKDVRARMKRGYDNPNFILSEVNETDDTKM
WT yeast gro inh: growth inhibition of WT yeast, mitochondrial fusion screen; 190,000 tested, 2.1% active; inhibition, % at 10 µM; AID 1362; mitochondrial fusion phenotypic screen, WT strain; in the data active = inhibition above about 58%; tested in S. cerevisiae
L major viab: reduces viability of Leishmania major promastigotes; resazurin fluorescence viability; inhibition, % at 10 µM; 200,000 tested, 9% active; AID 1063; in the data active = inhibition above about 50%;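 note: promastigotes grown with compound for 44 hours at 28 °C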
KCC2 mod: KCC2 (human) Cl- transport modulation; Q9H2X9; KCC2 cells, thallium flux FluoZin-2 fluorescence; B-score of Tl+ flux slope (higher = more flux/activation; lower = inhibition) at 10 µM; 190,000 tested, 2.2% active;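 active = thallium flux slope and its plate-corrected score both differing from the plate sample mean at a set confidence after two filtering rounds, in either direction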;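 note: slope of fluorescence scaled to starting intensity during 10 to 20 s after thallium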
m-calpain inh: blocks pig calpain II enzyme activity | inhibition, % at 16 µM | 220,000 tested, 0.37% active | purified calpain II, fluorogenic peptide substrate, 30 min | AID 1236;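 active = inhibition above about 50%, limit read from the data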
Hits are given with their value; - = inactive; . = no result given. Only some compounds are listed: those with a hit (about 12% of all), similar ones and a draw of the others.

SMILES | ROMK primary | WT yeast gro inh | L major viab | KCC2 mod | m-calpain inh
CCCNC(=O)Cn1c(=O)cnc2ccccc21 | . | - | - | - | -
CNC(=S)N1N=C(c2ccc(Br)cc2)CC1c1ccc(N(C)C)cc1 (configuration not stated) | - | - | 51.4 | - | -
COC(=O)c1cccc(NC(=O)c2ccccc2)c1 | . | . | . | - | -
CCn1c(=O)c2ccccc2n2c(SCC(=O)N3CCc4ccccc4C3)nnc12 | . | - | - | . | -
C=CCn1c(=S)[nH]c2nc3c(cc2c1=O)CCCC3 | . | - | - | 126 | -
Cc1nc2ccccc2c(=O)n1NC(=O)/C=C/c1ccccc1Cl | - | - | 69 | - | -
CNCc1c(OCc2ccccc2F)ccc2ccccc12 | - | - | 56.1 | - | -
Cc1ccccc1C(=O)NC(=S)Nc1ccc(S(=O)(=O)N(C)c2ccccc2)cc1 | . | - | 100 | - | -
NC(=O)C1CCN(CCC(=O)Nc2ccc(Br)cc2)CC1 | - | - | - | - | -
COc1cccc(-c2nn(-c3ccccc3)cc2CNC(C)Cn2cncn2)c1 (configuration not stated) | - | - | - | - | -
CN(C)C(=S)N=Nc1[nH]c2ccccc2c1O | - | - | 97.4 | - | -
COC(=O)C1=C(C)NC2=C(C(=O)CCC2)C1c1cn(Cc2ccc(Cl)cc2Cl)nc1-c1ccccc1 (configuration not stated) | . | - | 56.8 | - | -
COC(=O)C1=C(NC(=O)C2CCCCC2)CCS1 | - | - | - | - | -
NC(=O)c1sc2nc3c(cc2c1N)CCCCCC3 | . | . | . | - | -
O=C(NC1CCCCC1)c1ccccc1NC(=S)NC(=O)C1CCC1 | - | - | - | - | -
COc1cc(CNC(=O)c2ccc(Cn3nc(C)c(Cl)c3C)o2)cc(OC)c1 | . | - | 53 | . | -
Cc1ccc(CNc2cc(-c3nn4c(C)nnc4s3)ccc2C)s1 | - | - | - | - | -
COc1ccc(C(=O)CC(Nc2ccc([N+](=O)[O-])cc2)c2ccc(OC)cc2)cc1 (configuration not stated) | . | - | 82 | - | -
O=C(CNC(=O)c1ccccc1Br)N/N=C/c1ccc(O)cc1 | - | - | - | - | -
O=C(Nc1ccc2nc3n(c(=O)c2c1)CCCC3)c1ccccc1[N+](=O)[O-] | . | - | 56 | - | -
COc1ccc(CCN(Cc2cc3cc(C)c(C)cc3nc2Cl)C(=O)C2CC2)cc1 | - | - | - | - | -
Cc1ccc(C(=O)CC(=O)c2cc(Cl)ccc2O)cc1 | - | 62.0 | 99.1 | . | -
CC(=O)N1CCc2cc(S(=O)(=O)NCCCN3CCN(Cc4ccccc4)CC3)ccc21 | - | - | - | - | -
Cc1ccc(-n2c(SCC(=O)Nc3cccc(S(=O)(=O)NC4=NCCCCC4)c3)nc3ccccc3c2=O)cc1 | . | - | - | - | -
Cc1cccc(CSCCNC(=O)c2ccc(N(C)S(=O)(=O)c3ccccc3)cc2)c1 | - | - | - | - | -
SMILES | ROMK primary | WT yeast gro inh | L major viab | KCC2 mod | m-calpain inh
CC(=O)N1CCN(c2ccc(NC(=O)c3ccc(C(C)(C)C)cc3)cc2)CC1 | - | - | 96.8 | - | -
CCOC(=O)C1=C(Nc2ccccc2)CC(C)(O)C(C(=O)OCC)C1c1ccc(Cl)cc1 (configuration not stated) | . | 71 | - | - | -
OC(COCCC12CC3CC(CC(C3)C1)C2)CN1CCCC1 (configuration not stated) | - | - | 91 | - | -
CC(=O)Nc1ccc(-c2csc(Nc3cccc(C)n3)n2)cc1 | - | - | 79 | - | -
CC1CCCCC1n1c(=S)[nH]c2ccccc2c1=O (configuration not stated) | . | 75.5 | - | 187 | -
CCCOc1ccccc1N/C(=N/c1nc(C)cc(C)n1)NC(=O)COc1ccc(OC)cc1 | - | - | 97.5 | . | -
COc1ccc(/C=C2\SC(=S)N(CCCC(=O)Nc3ccccn3)C2=O)cc1OC | . | - | 63 | - | -
CC(C)N(Cc1cnn(C)c1)Cc1nc(-c2ccc(Cl)cc2)no1 | - | - | - | - | -
CCCCCC(=O)Nc1cccc(-c2nc3ncccc3o2)c1 | - | - | 67 | - | -
O=C(CNC(=O)c1cccc(F)c1)N/N=C/c1cc(Br)ccc1OC(=O)/C=C/c1ccco1 | - | - | 84.4 | - | -
Cc1nc(C(=O)N2CCc3c([nH]c4ccccc34)C2c2cc(F)ccc2F)cs1 (configuration not stated) | - | 75 | 54 | - | -
O=C(CSc1nncs1)Nc1cc(-c2ccccc2)nn1-c1ccccc1 | - | - | 51 | - | -
COc1ccc2cc(CN(CCc3ccccc3)Cc3nnnn3Cc3ccco3)c(=O)[nH]c2c1 | - | - | 100 | -3.1 | -
O=C(CSCc1nc2ccccc2[nH]1)Nc1ccc(Oc2ccccc2)cc1 | - | - | 64 | - | -
O=C1CNC(=S)N1CCc1ccc(O)c(O)c1 | - | . | . | - | -
CC1CC(NC(=O)CC#N)CC(C)(C)C1 (configuration not stated) | . | . | . | - | -
CCOC(=O)N1CCN(Cc2nc3c(c(=O)n(C)c(=O)n3C)n2CCCc2ccccc2)CC1 | . | - | - | . | -
CCOC(=O)c1c(NC(=S)NC(=O)c2cnn(CC)c2)sc2c1CCC(C)C2 (configuration not stated) | . | - | - | - | -
CCCCC(=O)Nc1cccc(-c2nc3ncccc3o2)c1 | . | - | 100 | - | -
CCc1ccc(CC2(O)CC(C)N(C)CC2C)cc1 (configuration not stated) | - | - | - | - | -
CCO[C@@H]1OC(C(=O)NC2CC2)=C[C@H](c2csc3ccccc23)[C@H]1CCCO | . | - | - | - | -
CCOc1cc(/C=N/NC(=O)CNc2ccc(C)cc2)ccc1OC(=O)c1ccccc1 | - | - | - | - | -
CCOC(=O)c1cnc2ccc(C)cc2c1Sc1ccccc1 | . | - | - | - | -
N/C(COc1cccc(Cl)c1)=N\O | - | . | . | - | -
CC(C)CNC(=S)NC1CC2CCCC(C1)N2Cc1ccco1 (configuration not stated) | . | - | 62.2 | - | -
COc1ccc(/C=C2\C(=O)OCc3cc(OC)c(OC)cc32)cc1OC | . | - | - | - | -
CCOc1ccc2nc(NC(=O)C(NS(=O)(=O)c3cccs3)C(C)C)sc2c1 (configuration not stated) | . | - | - | - | -
Cc1sc(NC(=O)C2C3CCC(C3)C2C(=O)O)c(C(N)=O)c1-c1ccc(C(C)(C)C)cc1 (configuration not stated) | - | - | 57 | - | -
